Assay outcomes deposited in PubChem BioAssay by several laboratories.
Shown are actives, neighbours in structure and some others; about 4.6% of the full set was active somewhere.
tim10-1 inh = inhibits growth of tim10-1 mutant yeast | 330,000 compounds, 2.2% hits | S. cerevisiae tim10-1 ts strain growth, BacTiter-Glo, 24 h | inhibition, % at 20 µM;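 active = inhibition of at least 40%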;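 note: mutant grown at 25 °C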
PfHsp90 yeast 2 = reduces growth (ATP signal) of yeast expressing P. falciparum Hsp90 | S. cerevisiae expressing PfHsp90, BacTiter-Glo ATP, 48 h; yeast lacking PDR1 and PDR3 efflux regulators | inhibition, % at 9.4 µM | 310,000 compounds, 0.32% hits;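 active = every replicate shows inhibition above about 80%, whatever the replicate mean, limit read from the data; inconclusive = mean inhibition reaches the set limit but some replicate falls short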
tim23-1 inh = tim23-1 yeast growth inhibition; S. cerevisiae tim23-1 growth, BacTiter-Glo luminescence, 24 h; inhibition, % at 20 µM; 330,000 compounds, 1.3% hits; AID 463212;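 active = growth inhibition of the mutant yeast at or above 50%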;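 note: temperature-sensitive mutant grown at 25 °C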
SKKanGAS inh = inhibitors of SKKanGAS S. pyogenes growth in kanamycin (SK-promoter or general growth effect); BacTiter-Glo, 6 h; inhibition, % at 7.5 µM; 300,000 compounds, 1.3% hits;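 active = mean replicate score, as percent of positive control median, at least 50; inconclusive = mean below 50 but one replicate at or above 50; inactive = mean and every replicate below 50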;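 note: strain carries kanamycin resistance gene driven by streptokinase promoter and grows in 40 µg/ml kanamycin; loss of luminescence reflects streptokinase promoter inhibition or plain growth inhibition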
NALP3 yeast inh = inhibitors of NALP3 inflammasome in yeast; 330,000 compounds, 0.39% hits; AID 2825; inhibition, % at 10 µM; Yeast reconstituted NLRP3/ASC/caspase-1, beta-gal luminescence, 24 h;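 active = inhibition of 50% or more; inactive = inhibition below 50%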
TIM10 inh = inhibits growth of TIM10 yeast strain; S. cerevisiae TIM10 strain growth, BacTiter-Glo luminescence, 24 h; inhibition, % at 10 µM; 330,000 compounds, 1.4% hits; AID 463195;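 active = inhibition of 40% or more at the single tested concentration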;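 note: wild-type TIM10 isogenic control strain grown at permissive 25 °C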
Hits are given with their value; i = inactive; ? = inconclusive; nt = no result shown.

SMILES | tim10-1 inh | PfHsp90 yeast 2 | tim23-1 inh | SKKanGAS inh | NALP3 yeast inh | TIM10 inh
COc1ccccc1C(=O)NNC(=S)NC(=O)c1sc2ccccc2c1Cl | i | i | i | 94.0 | i | i
COc1ccc(/C=C2\Sc3ccc(C(=O)NCC4CCCO4)cc3N(C)C2=O)cc1 (centres undefined) | i | i | i | 92 | i | i
CCC[C@H](CN[C@@H](CNC)[C@H](C)CC)NCCc1cc(C(F)(F)F)cc(C(F)(F)F)c1 | i | i | i | 50.5 | i | i
N#CCC(=O)Nc1ccc(C(=O)NNC(=S)NC2CCCCC2)cc1 | i | nt | i | nt | i | i
Cc1n[nH]c(C)c1CCCCOc1ccccc1F | i | i | i | 68 | i | i
Cc1cccc(-n2[nH]c3c4c(ccc3c2=O)C(=O)c2ccccc2C4=O)c1 | i | i | i | 79.6 | i | i
COc1ccc(/C=C2\SC(=S)N(CCCC(=O)N3CCOCC3)C2=O)cc1 | i | i | i | i | i | i
O=C(OCc1ccccc1)c1ccc2c(c1)-c1ccccc1C2=O | i | i | i | 55.3 | i | i
O=C(N/N=C1\CCCc2c1[nH]c1ccc(Cl)cc21)c1ccncc1 | i | i | i | i | i | i
COc1cc(/C=C(/C#N)c2nc3ccccc3[nH]2)ccc1OCc1ccc(C(=O)O)o1 | i | i | i | i | i | i
N#Cc1c(Nc2cccc(F)c2)sc2c(O)cc(=O)[nH]c12 | i | i | i | 112.5 | i | i
Cc1cc(C)c(C)c(S(=O)(=O)NC(C(=O)NCCc2ccco2)C(C)C)c1C (centres undefined) | i | i | i | nt | i | i
Cc1ccccc1OCCCc1c(C)n[nH]c1C | i | i | i | 64 | i | i
O=C1S/C(=C\c2ccc(N3CCOCC3)o2)C(=O)N1Cc1c(F)cccc1Cl | i | 97 | i | i | i | i
O=C(Nc1nnc(-c2ccc3c(c2)CCCC3)o1)c1ccccc1 | i | i | i | 94 | i | i
O=c1c2cc(Br)ccc2nc(-c2cccc(C(F)(F)F)c2)n1O | i | nt | i | 111.1 | i | i
C[C@]12CCC(O)CC1CCC1C2CC[C@]2(C)C(c3cc(C(F)(F)F)n[nH]3)CCC12 (some centres undefined) | i | i | i | 106 | i | i
COc1ccc(/C=C/C(=O)c2cc(Cl)ccc2O)c(OC)c1 | i | i | i | i | i | i
COc1ccc(-n2c(SCC(=O)Nc3ccccc3)nc(O)cc2=O)cc1 | i | i | i | 49.6 | i | i
O=S(=O)(c1ccccc1)c1cnc2ccccc2c1 | i | i | i | i | i | i
CCN1C(=O)/C(=C2\SC(N3CCOCC3)=NC2=O)c2ccccc21 | i | i | i | i | i | i
CC(Nc1nc(-c2ccccc2O)nc2ccccc12)c1ccccc1 (centres undefined) | i | i | i | 57.9 | i | i
O=C(N/N=C/c1cccc(O)c1)c1ccc(COc2ccccc2Br)cc1 | i | i | i | 63 | i | i
CCOc1ccc(S(=O)(=O)Nc2cc(SCC(=O)O)c(O)c3ccccc23)cc1 | nt | i | nt | i | nt | nt
CCC1CCc2sc(C(=O)NCC(c3ccccc3OC)N3CCCC3)cc2C1 (centres undefined) | i | i | i | nt | i | i
SMILES | tim10-1 inh | PfHsp90 yeast 2 | tim23-1 inh | SKKanGAS inh | NALP3 yeast inh | TIM10 inh
N#Cc1nccnc1S(=O)(=O)c1cccs1 | i | nt | i | i | i | i
CCN(CCn1cccn1)C(=O)c1ccc(OC2CCN(C(=O)COC)CC2)cc1 | i | i | i | i | i | i
O=C1c2ccccc2C(=O)N1c1ncc(Cc2ccc(Cl)cc2)s1 | nt | i | nt | nt | nt | nt
O=C(NNc1nc(-c2ccccc2)cs1)c1ccc(F)cc1 | i | i | i | 53 | i | i
CCOc1ccc(NC(=O)c2c(NC(=O)CNCCN3CCOCC3)sc3c2CCC3)cc1 | i | i | i | 90 | i | i
Cc1cc(N=Nc2ccccc2C(=O)O)c(C)c(C)c1O | i | 99.5 | i | i | i | i
